In the library only some 3.1% were active in any assay of this set; here they are far more common.
p53null 39C kill – selectivity test: cytotoxicity in p53 null cells, nonpermissive temperature; H1299 p53-null (neo) cells, 39C, ATPlite viability, 24 h; Potency, µM (series often up to 46.1 µM), for the others: top-dose activity, negative = cell killing, actives largely listed as cytotoxic; actives 0.97% (n = 55,000);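 note: 0% = DMSO only and -100% = full killing by 100 µM tamoxifen; nearly all actives have a fitted effect of over 50% in size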
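H1299 lung cancer cells, p53-null (H1299-neo) or expressing p53 A138V (H1299-p53A138V), were plated overnight at 37C, then exposed to compounds at up to 46 uM for 24 hr at 39C. Viability was read by ATP-based luminescence.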
mTORC1 inh – reduces mTORC1 signaling in Tsc2 and p53 null MEF cells; Tsc2-/- p53-/- MEF, phospho-rpS6 immunofluorescence/PI, 24 h; actives 0.78% (n = 44,000); Potency, µM (top dose mostly 38.3 µM), for inactives: top-dose activity change, negative = inhibition, hits mostly inhibitors;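 note: plate controls were DMSO for no effect and rapamycin for full effect; nearly all actives have a fitted effect of over 50% in size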
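Compounds act on Tsc2-/-, p53-/- fibroblasts carrying an empty vector for 24 h before fixation and dual staining for phospho-S6 and DNA (propidium iodide). Values are percentages of cells above a rapamycin-defined pS6/PI threshold.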
p53null 32C kill – p53 null cell cytotoxicity, permissive temperature. Potency, µM (titrated, usually from 46.1 µM), for inactives: top-dose activity change, negative = cytotoxicity, hits mostly cytotoxic. actives 0.62% (n = 55,000). H1299-neo p53 null cells, ATP luminescence, 24 h, 32C. AID 903;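 note: 0% = DMSO only and -100% = full killing by 100 µM tamoxifen; nearly all actives have a fitted effect of over 55% in size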
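Cytotoxicity: H1299-neo (no p53), 32C, 24 h treatment. Concentrations up to 46 uM. Readout cellular ATP, luminescence. Normalization to DMSO basal and tamoxifen 100 uM maximal kill.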
PMP22 txn – modulates PMP22 transcription in S16 Schwann cells; S16 Pmp22-F2sN Schwann cells, FLuc/NLuc coincidence luminescence, 24 h; Potency, µM (series often up to 57.5 µM), for the others: top-dose activity change, negative = inhibition, actives largely listed as inhibitors; actives 2% (n = 43,000); AID 1508649; active = clear falling dose curves in both reporters; inconclusive = both reporters move, but less clearly or upward; inactive = either reporter flat; the % is the NLuc reporter signal
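S16(c9) Schwann cells with FLuc/NLuc coincidence reporter in the Pmp22 3' UTR; compounds pin-transferred, 24 h at 37C. Dual-luciferase read: FLuc first, then NLuc after Stop&Glo, each 10 min at room temperature.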
OvCa metastasis – inhibitors of ovarian cancer cell adhesion and invasion in omental model; SKOV3ip1-GFP adhesion/invasion on 3D omental model, fluorescence; Potency, µM (series often up to 45.8 µM), inactives show top-dose activity change, negative = inhibition, hits mostly inhibitors; actives 0.1% (n = 46,000); AID 1963576;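 note: plate controls were DMSO wells for no effect and tomatine positive control wells for full effect; nearly all actives have a fitted effect of over 65% in size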
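A 3D layer of primary human omental fibroblasts, mesothelial cells, fibronectin and collagen I, grown 48 hr, received SKOV3ip1-GFP cells in serum-free medium plus compounds at 0.36-46 umol/L. After 2 hr RT and 16 hr 37 C, fixed adherent GFP cells were counted; normalized to DMSO and tomatine.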
S16 viability – S16 Schwann cell cytotoxicity; Potency, µM (series often up to 57.5 µM), for inactives: top-dose activity change, negative = cytotoxicity, most hits filed as cytotoxic; actives 0.48% (n = 43,000); S16 Pmp22-F2sN Schwann cells (luciferase reporters placed in the Pmp22 gene) viability, CellTiter-Glo, 24 h; note: nearly all actives have a fitted effect of over 65% in size
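Rat S16 Schwann reporter line, 24 h treatment with library compounds delivered at 23 nL per well. Cell viability by CellTiter-Glo luminescence.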
Starred values were filed as active, the others as inactive; i = inactive; ? = inconclusive; / = no result shown. Unless noted, calls come from the whole dose curve; as a rule, active = well fitted curve in the direction sought with a large enough effect; inconclusive = small, poorly fitted or top-dose-only effect, or another doubt; inactive = no such curve, though single readings can be large; an effect the other way counts as inactive or inconclusive. Unless noted, % is set by controls: 0 for no effect and ±100 for the full control effect; potency is the fitted concentration of half-maximal effect.

SMILES	p53null 39C kill	mTORC1 inh	p53null 32C kill	PMP22 txn	OvCa metastasis	S16 viability
COC(=O)c1c(C)oc2ccc(N(C(=O)c3ccncc3)S(=O)(=O)c3cc(C)c(C)cc3C)cc12	76.4%	?	54.9%	?	i	?
COc1ccccc1NC(=O)CSc1ncc2c(n1)-c1cc(Cl)ccc1N(C)S2(=O)=O	1.0%	8.4%	13.9%	-24.3%	8.9%	-26.5%
COc1cc(-c2nc3ccc(C)cn3c2Nc2ccc(Cl)cc2)ccc1O	20µM*	1.7%	9.7%	?	i	3.4%
COCCCNC(=O)C1CCN(C(=O)c2cc3sccc3n2Cc2ccc(Cl)cc2)CC1	-4.6%	1.7%	1.2%	?	-16.2%	?
Cc1ccc(Cl)cc1NC(=O)c1oc2ccc(S(=O)(=O)N3CCCCC3)cc2c1C	10.9%	-9.7%	-6.8%	-8.5%	9.4%	-1.0%
COC(=O)c1ccc(NC(=O)CSc2nnc3c4ccccc4n(C(C)C)c3n2)cc1	4.2%	-0.9%	-0.2%	-24.5%	i	5.8%
O=C1C2=C(Nc3ccccc3SC2c2ccccc2C(F)(F)F)c2ccccc21 (stereo not given)	?	?	-17.0%	12.7µM*	i	?
COc1ccc(C2CC(=O)c3cc(-c4nc(-c5cccc(Cl)c5)cs4)c(=O)[nH]c3C2)cc1 (stereo not given)	-24.3%	4.6%	1.3%	?	18.8%	0.4%
CCCCN(CC)CCNC(=O)c1cc2c(-c3ccc(Cl)cc3)nn(C)c2s1	15.8µM*	?	?	?	?	?
Cc1ccc(NCc2cc3cc4c(cc3n(CC(=O)Nc3ccc(F)cc3F)c2=O)OCCO4)cc1	4.7%	?	2.3%	?	18.2%	11.1%
CCN(c1ccccc1)S(=O)(=O)c1cc(C(=O)Nc2ccc(Br)cc2)ccc1F	14.8%	14.7µM*	57.0%	?	-43.3%	-17.0%
Cc1ccc(/C=C/c2nc3ccccc3n2S(=O)(=O)c2cccc(Cl)c2)cc1	3.16µM*	-5.0%	3.16µM*	-19.6%	i	?
COc1ccc(S(=O)(=O)NCC(c2ccco2)S(=O)(=O)c2ccc(C)cc2)cc1F (stereo not given)	-1.5%	-6.1%	9.1%	?	2.3%	?
CSc1ccc(/C=C/c2nc3ccccc3n2S(=O)(=O)c2ccc(F)c(C)c2)cc1	10µM*	-8.7%	7.94µM*	?	-0.5%	?
Cc1ccc(C)c(Cn2c(=O)n(Cc3ccc(C(=O)NC4CCN(Cc5ccccc5)CC4)cc3)c(=O)c3ccccc32)c1	-14.8%	-5.3%	10.1%	-3.7%	4.6%	18.9%
Cc1ccc(NC2=CC(=O)C(=O)c3ccccc32)cc1	3.55µM*	/	3.98µM*	/	/	/
CC(C)COc1ccc(C(=O)Nc2nnc(S(=O)(=O)N(C)Cc3ccco3)s2)cc1	10µM*	2.1%	?	-7.2%	i	19.2%
CCOC(=O)c1sc2ccccc2c1S(=O)(=O)N1CCN(c2ccccc2)CC1	6.3%	-10.0%	4.2%	-10.1%	-2.1%	6.0%
Cc1cccc2c1-c1sc(C(=O)NCCc3ccc(Cl)cc3)cc1CO2	?	?	0.3%	?	-23.8%	31.6µM*
Cc1cc(C)c(S(=O)(=O)N2CCN(Cc3nc4ccc(C)cc4o3)CC2)c(C)c1	3.1%	31.7%	14.6%	?	-21.4%	-11.4%
COCCCNC(=O)c1[nH]c2cc(OC)ccc2c1Sc1ccc(C)cc1	15.8µM*	-1.2%	-13.0%	/	0.5%	15.0%
CCOC(=O)C(=O)NCC(c1cccnc1)N1CCN(c2ccccc2)CC1 (stereo not given)	-1.3%	10.0%	-2.5%	-12.8%	-5.0%	-1.4%
NC(=O)c1nn2c(C(F)(F)F)cc(-c3ccc(Br)cc3)nc2c1Cl	11.9%	-2.1%	-7.2%	-18.9%	-3.4%	28.2µM*
Cc1ccccc1OCC(O)Cn1c(=N)n(CCN2CCCCC2)c2ccccc21 (stereo not given)	20µM*	10.4µM*	-4.0%	?	?	?
COc1cc(/C=C(\C#N)c2nc3ccc(C)cc3[nH]2)ccc1OCc1ccc(C)cc1	12.6µM*	?	?	?	6.1%	?

Bioassay records: PubChem, National Center for Advancing Translational Sciences (NCATS)
